Screens deposited in PubChem by National Center for Advancing Translational Sciences (NCATS).
This excerpt belongs to a sample that is enriched for hits.
VACV mCherry inh = inhibitors of vaccinia virus infection (mCherry reporter signal); Vaccinia virus mCherry reporter infection, fluorescence; Potency, µM (series often up to 36.5 µM), usual class: inhibitors; hit rate 0.63% among 310,000; AID 720579; calls by dose curve; tested in A549 cells; also: nearly all actives have a fitted effect of over 35% in size
LASV entry inh = Lassa virus entry inhibition; Lassa virus pseudotype entry inhibition, cell reporter; Potency, µM (top dose mostly 37.9 µM), most hits filed as inhibitors; hit rate 1.2% among 300,000; AID 540256; calls by dose curve; tested in HEK293 cells; also: nearly all actives have a fitted effect of over 50% in size
Shiga inhibitor = blocks Shiga toxin action in Vero cells; AID 2315; Vero cells, Shiga toxin protein synthesis inhibition reporter; hit rate 9.2% among 290,000; inhibition, % at 38.7 µM; in the data active = inhibition mostly above about 28%, no sharp cut-off; inactive = mostly below about 43%
VACV Venus inh = inhibitors of vaccinia virus (Venus reporter). Vaccinia virus Venus reporter expression, fluorescence. Potency, µM (highest dose often 36.5 µM), hits mostly inhibitors. hit rate 0.46% among 330,000; calls by dose curve; tested in A549 cells; also: nearly all actives have a fitted effect of over 30% in size
Marburg entry inh = inhibitors of Marburg virus binding or cell entry | Marburg virus pseudotyped entry inhibition, cell reporter | Potency, µM (highest dose often 37.8 µM), actives largely listed as inhibitors | hit rate 1.8% among 300,000 | AID 540276; calls by dose curve; tested in HEK293 cells
Cycloheximide cs = counter-screen hit for Shiga toxin inhibitors, cycloheximide; cell reporter, cycloheximide protein synthesis inhibition counterscreen; max response, %; hit rate 12% among 300,000; in the data active = max response mostly above about 13%, no sharp cut-off; inactive = mostly below about 14%; also: read at 38.3 µM for the half of the compounds with a filed dose
Hits are given with their value; 0 = inactive; ? = inconclusive; - = no result shown; [ ] = dose if it differs, or a comment.

SMILES | VACV mCherry inh | LASV entry inh | Shiga inhibitor | VACV Venus inh | Marburg entry inh | Cycloheximide cs
O=C(COc1ccc(N2C(=O)c3ccccc3C2=O)cc1)c1ccccc1 | - | 0 | 0 | - | 0 | 0
O=C(O)c1cc(NN=Nc2cccc([N+](=O)[O-])c2)cc([N+](=O)[O-])c1 | - | - | 0 | - | - | 0
COc1cc(-c2ccc3c(=O)c4ccccc4n(C)c3c2)cc(OC)c1OC | 0 | - | 0 | ? | - | 11
CCCNC(=O)N1N=C(c2ccc(N)cc2)c2cc3c(cc2C1C)OCO3 (stereo not drawn) | - | - | 0 | - | - | 0
C#CC(C)OC(=O)Nc1cccc(Cl)c1 (stereo not drawn) | - | - | 41.0 | - | - | 32.0
Cc1ncc(C[n+]2ccc(C)c(C)c2)c(N)n1 | 0 | - | - | 0 | - | -
Cc1ccc(S(=O)(=O)CCC(=O)Nc2ccc3nc(C)sc3c2)cc1 | - | 0 | 0 | - | 0 | 0
COc1ccc(NC(=O)c2cc(C(C)C)on2)c(OC)c1 | 0 | - | 114 | 0 | - | 53
Cc1c(C(=O)N2CCCCCC2)c(S(=O)(=O)Nc2cccc(C#N)c2)c(C)n1C | 0 | 0 | - | 0 | - | -
COc1ccc(NC(=O)COC(=O)C2CC3C=CC2C3)cc1 (stereo not drawn) | - | 0 | 42.1 | - | 0 | 19.9
O=C(Nc1ccn(Cc2ccccc2F)n1)c1ccc(COc2ccc(Br)cc2)cc1 | - | 0 | 0 | - | 7.3µM | 0
COc1ccc(OCCC(=O)N2CCCCC2)cc1 | 0 | 0 | 35 | 0 | 0 | 27
O=C(NN=C1CCCC1)c1n[nH]c2c1CCCC2 | - | 0 | 59 | - | 0 | 32
Cc1ccc(C2=NNC(=Nc3ccc(F)cc3)SC2)cc1 | 0 | ? | 84.1 | 0 | ? | 25.8
CS(=O)(=O)N(CC(=O)N1CCc2ccccc2C1)c1cccc(F)c1 | 0 | 0 | 0 | 0 | 0 | 0
CN(CCOC(=O)c1ccc2c(c1)OCCO2)C(C)(C)C | - | 0 | 0 | 0 | 0 | 17
Cc1cc(Br)c(NC(=O)CN(C)CCOc2ccccc2)c(Br)c1 | - | - | 0 | - | - | 11
O=C(/C=C/c1ccc(Cl)cc1)N1CCN(c2ncccn2)CC1 | - | - | 0 | - | 0 | 0
CCn1c2ccccc2c2cc(/C=C3\C=Cc4ccccc43)ccc21 | 0 | - | - | 0 | - | -
C=CCNC(=O)c1sc(-c2ccccc2)nc1C | 0 | 0 | 42 | 0 | 0 | 17
CCCCN(C)C(=O)c1cc2cc3ccc(OC)cc3nc2s1 | - | ? | 57 | - | 10µM | 25
Cc1ccc(-c2noc(C3CCCN(C(=O)c4cccc([N+](=O)[O-])c4)C3)n2)o1 (stereo not drawn) | 0 | 0 | 85 | 0 | 0 | 39
CC(C)(C)c1ccccc1NC(=O)c1cnn2c(C(F)F)cc(-c3ccccc3)nc12 | 0 | 0 | - | 0 | 0 | -
COc1cccc(NC(=O)CN(C)S(=O)(=O)c2ccc3c(c2)n(C)c(=O)c(=O)n3C)c1 | 0 | 0 | 0 | 0 | 0 | 0
O=C(Nc1nnc(SCc2ccccc2F)s1)C1=COCCO1 | 0 | 0 | 116 | 0 | ? | 57
SMILES | VACV mCherry inh | LASV entry inh | Shiga inhibitor | VACV Venus inh | Marburg entry inh | Cycloheximide cs
COCCN1CCN(C(=O)c2cnn(-c3nccc(-c4ccccc4OC)n3)c2-c2ccco2)CC1 | 0 | - | - | 0 | - | -
Cc1cc(NC(=O)c2ccco2)ccc1NC(=O)Cc1cccs1 | - | 0 | 31.6 | 0 | 0 | 19.6
CCc1ccc(NC(=O)COc2ccc3c(c2)OCO3)cc1 | - | - | 41.8 | - | - | 31.4
Cc1cc(NC(=O)c2ccc([N+](=O)[O-])o2)ccc1NC(=O)c1ccco1 | - | - | 96.8 | - | - | 36.3
O=C(Nc1ccc2c(c1)OCCO2)C1CCCN(S(=O)(=O)c2cccs2)C1 (stereo not drawn) | - | 0 | 0 | 0 | 0 | 0
Cc1cccc(-c2noc(Cc3ccccc3)n2)c1 | 0 | 0 | 100 | 0 | 0 | 56
COc1ccc(N(C(=O)c2snc(C(N)=O)c2N)C(C(=O)NCc2ccccc2)c2ccc(O)cc2)cc1 (stereo not drawn) | 0 | 0.73µM | 0 | 0 | 0 | 0
COc1ccc(OC)c(-c2cc(C3CCN(c4ncccc4[N+](=O)[O-])CC3)[nH]n2)c1 | ? | ? | 0 | ? | ? | 0
CCN(CC)c1ccc(/C=C/c2ccccn2)cc1 | 0 | - | - | 0 | - | -
CCOC(=O)C1=CN(CC2CCCO2)C=C(C(=O)OCC)C1c1ccccc1C(F)(F)F (stereo not drawn) | 0 | 0 | 0 | 0 | ? | 0
Cc1cc(C)c2cc(C#N)c(NCCCNC(=O)c3cccnc3)nc2c1 | 0 | - | - | 0 | - | -
O=C(NCC(c1ccco1)N1CCN(c2ccc(F)cc2)CC1)OCc1ccccc1 (stereo not drawn) | 0 | 1.26µM | 0 | 0 | ? | 0
O=c1n(-c2ccc(Br)cc2)cnn1-c1ncccc1[N+](=O)[O-] | 0 | ? | 91 | 0 | ? | 31
COCCC(=O)N1CCC(Oc2ccc(C(=O)NC3CCCCC3)cc2)CC1 | - | - | 0 | - | - | 0
Cc1ccc(C)c(Nc2nn3c(=O)c4ccc(C(=O)NCCc5ccccc5)cc4nc3s2)c1 | ? | 0 | - | ? | - | -
O=C(N/N=C/c1c(O)ccc2ccccc12)c1cccnc1 | ? | ? | 0 | 0 | ? | 0
CC(C)n1nccc1NC(=O)Nc1ccccc1 | 0 | 0 | 0 | 0 | 0 | 0
CC(=O)N(C)c1ccc(NC(=O)Nc2ccccc2C)cc1 | 0 | 0 | 82 | 0 | ? | 39
Cn1cnc2c(N/N=C/c3cccs3)ncnc21 | 0[7.34 µM] | ? | 37.9 | 0[7.34 µM] | ? | 30.9
CCS(=O)(=O)N1CCc2cc(C(=O)Nc3cccc(C)c3C)ccc21 | 0 | ? | - | 0 | 0 | -
Cc1cccc2c(=O)c(-c3ccc(Cl)cc3)c(NC(=O)c3ccco3)oc12 | - | - | 24 | - | - | 16
Nc1cccc2cccnc12 | ? | - | - | 0 | - | -
CCCCCC(=O)NC(=S)Nc1cccc(C(C)=O)c1 | 0 | 0 | 32 | 0 | ? | 23
c1ccc2[nH]c(-c3ccc4c(c3)OCO4)nc2c1 | 0 | ? | - | 0 | ? | -
Cn1c(CO)cnc1SCc1ccc(Cl)cc1 | - | 0 | 0 | 0 | 0 | 20
SMILES | VACV mCherry inh | LASV entry inh | Shiga inhibitor | VACV Venus inh | Marburg entry inh | Cycloheximide cs
O=C(COCc1cc(-c2ccc3c(c2)OCO3)on1)Nc1cccnc1Cl | 0 | 0 | 0 | 0 | 0 | 25.3
NC(=O)c1ccccc1NCC(=O)c1ccc(F)cc1 | ? | 0 | 48 | 0 | 0 | 29
CC(=O)c1ccc(NC(=O)c2ccc(N3CCCC3=O)cc2)cc1 | 0 | 0 | - | 0 | 0 | -
CCC(C)(C)NC(=O)C(c1ccc(C)cc1)N(CC1CCCO1)C(=O)c1csnn1 (stereo not drawn) | 0 | 0 | 0 | 0 | 0 | 0
Cc1ccc(CC(=O)O/N=C(\N)c2ccncc2)cc1 | - | - | 0 | - | - | 29.9
Cc1cc(C(=O)NC2CCCc3c2cnn3-c2ccc(C)c(C)c2)no1 (stereo not drawn) | - | - | 0 | - | - | 15
C[C@@](N)(C(=O)O)c1ccc(C(=O)O)cc1 | 0 | - | - | 0 | 0 | -
O=C(NCC1(N2CCOCC2)CCCC1)c1cnn(-c2nccc(-c3ccco3)n2)c1C1CC1 | 0 | - | - | 0 | - | -
CC1=NN(c2nc(-c3ccc(C)cc3)cs2)C(=O)C1N=Nc1ccc2ccccc2c1 (stereo not drawn) | - | 0 | 0 | 0 | 0 | 17.8
CC(O)CNc1nc2sc3c(c2c(=O)n1Cc1ccco1)CCCCC3 (stereo not drawn) | 0 | 0 | 36 | 0 | ? | 25
CCCCn1c(O)c(N=NC(=O)c2ccco2)c2ccccc21 | ? | ? | 86.0 | 0 | ? | 65.9
COc1cc(=O)n2c(c1C(=O)N(C)Cc1nonc1C)CCN(Cc1ccccc1F)CC2 | 0 | - | - | 0 | - | -
Cc1cccc(Nc2nc(N)c([N+](=O)[O-])c(N3CC(C)CC(C)C3)n2)c1 (stereo not drawn) | 20µM | ? | 0 | ? | ? | 0
O=C(N/N=C/c1cccc(O)c1)c1ccc(-n2cnnn2)cc1 | 0 | 0 | - | 0 | ? | -
